# Results published in PubChem BioAssay (NCATS).
# Values without a mark were called inactive. Inconclusive results are not listed. Where a call stands in place of a potency, no number is given. Calls of active or inactive are those of the source. Unless noted, the call rests on the fitted dose curve; in most records, active means well fitted curve in the direction sought with a large enough effect; inconclusive means small, poorly fitted or top-dose-only effect, or another doubt; inactive means no such curve, though single readings can be large; an effect the other way counts as inactive or inconclusive.
# Columns and labels:
# [1] = AP1 Signaling Pathway (AID 357; active means well fitted curve in either direction with a large enough effect, not every such curve was filed as active;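 further: ME-180 reporter cells stimulated with EGF at its EC50 level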); conditions: ME-180 AP-1-bla reporter, EGF-induced, beta-lactamase ratio, 5 h; at 17.2 µM (top of the series) unless noted
# Summary of the method: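 Titration-series screen for positive or negative modulators of EC50 EGF-induced signaling in ME-180 cells carrying an AP-1-driven beta-lactamase reporter. After 5 hours at 37 degrees Celsius, CCF4 460nm/530nm emission ratio gave %Activity; AC50 values derived.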
# [2] = NFAT Signaling Pathway (AID 444; active means well fitted curve in either direction with a large enough effect, not every such curve was filed as active;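 further: carbachol stimulus at about its EC50 of 1 µM final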); conditions: Jurkat NFAT-bla M1, carbachol, beta-lactamase ratio, 5 h; at 17.2 µM (top of the series) unless noted
# Summary of the method: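 Jurkat cells carrying an NFAT-driven β-lactamase reporter and co-transfected muscarinic M1 receptor were treated with compound plus carbachol (1 uM final, an EC50 level) for 5 h at 37 °C. CCF4 loading followed for 1 h at RT; 460/530 nm ratio gave %activity.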
# [3] = Stat Signaling Pathway (AID 446; active means well fitted curve in either direction with a large enough effect, not every such curve was filed as active;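 further: ME-180 cervical cancer cells given 40 pM IL-6 alongside compound; SIE-controlled beta-lactamase reporter measured as 460/530 nm FRET emission ratio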)
# Summary of the method: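 Reporter line: ME-180 cervical carcinoma, SIE-beta-lactamase. Treatment: compound with 40 pM IL-6, 5 hrs, 37 C, in low-serum OPTI-MEM with 10 mM HEPES pH 7.3. Detection: 460/530 nm fluorescence.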
# [4] = target: Glucocorticoid receptor (Homo sapiens) (UniProt P04150); assay: GR-GFP Redistribution (AID 450;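 active means compounds whose dose series gives a full or clear partial fitted curve of increased nuclear translocation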; further: potency means the concentration at half of the fitted maximal effect); conditions: U2OS GR-GFP nuclear translocation, laser cytometry, 2 h
# Glucocorticoid receptor (Homo sapiens), sequence (P04150 whole entry, looked up, the tested form may be a part): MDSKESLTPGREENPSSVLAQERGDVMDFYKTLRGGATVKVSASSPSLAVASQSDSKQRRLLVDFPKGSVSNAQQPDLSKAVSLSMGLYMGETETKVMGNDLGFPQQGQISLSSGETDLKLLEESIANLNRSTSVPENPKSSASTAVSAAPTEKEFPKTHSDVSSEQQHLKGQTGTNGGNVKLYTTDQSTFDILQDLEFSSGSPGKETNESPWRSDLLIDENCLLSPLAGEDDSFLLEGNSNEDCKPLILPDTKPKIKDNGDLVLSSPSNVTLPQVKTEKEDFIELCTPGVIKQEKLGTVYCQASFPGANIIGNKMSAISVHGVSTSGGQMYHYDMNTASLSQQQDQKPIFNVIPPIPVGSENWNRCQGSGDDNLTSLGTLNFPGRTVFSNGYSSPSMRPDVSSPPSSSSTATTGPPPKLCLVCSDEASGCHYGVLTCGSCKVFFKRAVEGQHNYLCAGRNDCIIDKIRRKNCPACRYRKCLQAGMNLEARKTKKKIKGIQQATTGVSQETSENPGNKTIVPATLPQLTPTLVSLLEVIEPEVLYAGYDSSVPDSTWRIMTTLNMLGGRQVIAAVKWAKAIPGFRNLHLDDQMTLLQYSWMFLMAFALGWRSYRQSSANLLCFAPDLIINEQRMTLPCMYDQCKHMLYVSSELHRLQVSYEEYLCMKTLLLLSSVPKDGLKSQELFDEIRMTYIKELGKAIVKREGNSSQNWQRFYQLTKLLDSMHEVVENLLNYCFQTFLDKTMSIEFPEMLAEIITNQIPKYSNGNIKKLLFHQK
# [5] = qHTS Assay for Identification of Small Molecule Agonists for Hypoxia Response Element Signaling Pathway (AID 914; active means well fitted activation curve with a large enough effect in the signal ratio, with a control signal flat, not every such curve was filed as active; the % refers to the signal ratio); conditions: ME-180 (cervical carcinoma) HRE-bla reporter, beta-lactamase ratio, CoCl2, 17 h; activation: active compounds read high
# Summary of the method: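 Cells were plated overnight, pin-dosed with compound in a titration series, co-stimulated with EC50 CoCl2 and incubated 17 hours at 37 degrees Celsius. CCF4 substrate was then loaded, and AC50 values came from the 460nm/530nm ratio.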
# [6] = target: Glucocorticoid receptor (Homo sapiens) (UniProt P04150); assay: GR-EFC Redistribution (AID 451; calls by dose curve; further: potency means the concentration at half of the fitted maximal effect); conditions: CHO-K1 GR-EFC translocation, beta-gal luminescence, 2 h
# Summary of the method: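 CHO-K1 cells stably expressing nuclear-localized β-gal enzyme acceptor and GR fused C-terminally to the enzyme donor fragment; ligand-driven nuclear translocation restores β-gal by complementation. Compounds titrated up to 46 uM final, 2 h at 37 °C; luminescence read.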
# [7] = target: Mitogen-activated protein kinase 10 (Mus musculus) (UniProt Q61831); assay: JNK3 AlphaScreen Assay (AID 530; active means well fitted curve in either direction with a large enough effect, not every such curve was filed as active;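 further: kinase came from lysate of stimulated human HepG2 cells; signal reports phosphorylation of biotinylated GST-cJun 1-79 at Ser73 with 10 µM ATP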)
# Summary of the method: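 JNK3 came from HepG2 lysates pre-activated with IL-1beta and TNF-alpha and phosphorylated biotinylated GST-cJun (1-79) at 10 uM ATP, pH 7.6, room temperature. Compounds were titrated. AlphaScreen signal used anti-phospho-cJun (Ser73) antibody.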
# [8] = target: 3',5'-cyclic-AMP phosphodiesterase 4B (Homo sapiens) (UniProt Q07343); assay: qHTS Assay for Inhibitors of PDE-IV (AID 607; active means well fitted activation curve with a large enough effect in the main read-out, with a control signal flat, not every such curve was filed as active)
# 3',5'-cyclic-AMP phosphodiesterase 4B (Homo sapiens), sequence (Q07343 whole entry, looked up): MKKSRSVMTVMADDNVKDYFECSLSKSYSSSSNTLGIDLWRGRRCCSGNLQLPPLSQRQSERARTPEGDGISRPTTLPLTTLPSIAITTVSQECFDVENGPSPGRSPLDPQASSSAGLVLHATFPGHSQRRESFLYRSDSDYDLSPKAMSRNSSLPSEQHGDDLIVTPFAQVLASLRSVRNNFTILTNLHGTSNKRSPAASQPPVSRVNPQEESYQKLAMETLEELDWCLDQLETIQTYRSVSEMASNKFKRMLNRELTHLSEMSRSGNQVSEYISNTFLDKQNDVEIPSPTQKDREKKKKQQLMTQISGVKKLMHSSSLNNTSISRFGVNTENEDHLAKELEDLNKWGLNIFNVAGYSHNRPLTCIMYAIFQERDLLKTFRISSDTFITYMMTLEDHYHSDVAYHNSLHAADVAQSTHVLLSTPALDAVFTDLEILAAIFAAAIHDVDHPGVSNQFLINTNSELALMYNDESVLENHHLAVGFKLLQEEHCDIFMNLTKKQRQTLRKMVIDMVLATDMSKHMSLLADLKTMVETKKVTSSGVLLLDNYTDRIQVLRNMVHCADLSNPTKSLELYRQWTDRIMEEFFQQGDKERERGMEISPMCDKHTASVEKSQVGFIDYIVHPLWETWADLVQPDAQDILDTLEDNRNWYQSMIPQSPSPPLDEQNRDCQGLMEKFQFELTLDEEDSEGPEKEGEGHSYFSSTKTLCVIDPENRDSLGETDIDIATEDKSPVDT
# Summary of the method: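 Cell-based read-out of cAMP via a modified cyclic nucleotide-gated channel and membrane potential dye (535/590 nm) in HEK293 cells expressing PDE4 endogenously. Compounds tested up to 22.9 uM final; 100 uM RO 20-1724 reference.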
# [9] = target: Guanine nucleotide-binding protein G(i) subunit alpha-1 (Homo sapiens) (UniProt P63096); assay: qHTS Assay for Inhibitors of RGS12 GoLoco Motif Activity (Green Fluorophore) (AID 879);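 further: negative values mean loss of peptide binding seen as reduced polarization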
# Guanine nucleotide-binding protein G(i) subunit alpha-1 (Homo sapiens), sequence (P63096 whole entry, looked up): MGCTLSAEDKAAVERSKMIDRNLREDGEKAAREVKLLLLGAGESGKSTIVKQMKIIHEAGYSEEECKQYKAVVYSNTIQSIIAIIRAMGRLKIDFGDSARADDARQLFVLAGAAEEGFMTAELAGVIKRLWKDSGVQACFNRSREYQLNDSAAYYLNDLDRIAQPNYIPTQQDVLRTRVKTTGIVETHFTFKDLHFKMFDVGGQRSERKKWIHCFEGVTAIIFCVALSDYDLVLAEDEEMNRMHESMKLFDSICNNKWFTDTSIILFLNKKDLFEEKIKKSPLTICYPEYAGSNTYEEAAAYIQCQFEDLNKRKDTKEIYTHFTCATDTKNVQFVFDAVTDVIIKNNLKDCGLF
# Summary of the method: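 Fluorescence polarization assay: 50 nM Gαi1 with 10 nM FITC-labeled RGS12 GoLoco peptide in 10 mM Tris pH 7.5, 150 mM NaCl, 0.1 mM GDP, 0.05% NP40, 10 min at room temperature with compound.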
# [10] = target: Cytochrome P450 3A4 (Homo sapiens) (UniProt P08684); assay: qHTS Assay for Activators of Cytochrome P450 3A4 (AID 885); further: nearly all actives have a fitted effect of over 65% in size
# Cytochrome P450 3A4 (Homo sapiens), sequence (P08684 whole entry, looked up): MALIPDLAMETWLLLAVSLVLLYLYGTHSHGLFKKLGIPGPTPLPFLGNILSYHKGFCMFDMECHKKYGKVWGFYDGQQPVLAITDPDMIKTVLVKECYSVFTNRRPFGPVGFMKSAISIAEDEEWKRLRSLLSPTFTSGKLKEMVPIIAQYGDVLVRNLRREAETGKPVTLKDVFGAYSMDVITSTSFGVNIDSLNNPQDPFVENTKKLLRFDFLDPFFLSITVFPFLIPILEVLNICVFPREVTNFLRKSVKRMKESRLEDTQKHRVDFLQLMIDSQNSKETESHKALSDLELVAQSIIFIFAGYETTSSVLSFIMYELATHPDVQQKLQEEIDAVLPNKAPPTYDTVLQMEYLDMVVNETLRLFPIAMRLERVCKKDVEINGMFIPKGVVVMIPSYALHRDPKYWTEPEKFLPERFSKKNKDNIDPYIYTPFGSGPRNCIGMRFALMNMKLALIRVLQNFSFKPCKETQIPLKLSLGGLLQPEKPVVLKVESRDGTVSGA
# Summary of the method: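 Signal was normalized against complete inhibition by 57 uM ketoconazole. The reaction used 20nM CYP3A4 with 25uM Luciferin-PPXE, 10-min compound preincubation and a 60-min NADPH-supported step at RT.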
# [11] = qHTS Assay for Identification of Small Molecule Antagonists for NFkB Signaling Pathway (AID 895; active means well fitted inhibition curve with a large enough effect in the signal ratio, with a control signal flat, not every such curve was filed as active; the % refers to the signal ratio)
# Summary of the method: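 NFkB-bla ME-180 cervical carcinoma cells with beta-lactamase reporter under NFkB response element; compounds added, then TNF alpha at 10 pM final (EC50), 5 h at 37 C. LiveBLAzer substrate 2 h, room temperature; emission 460/530 nm at 405 nm excitation.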
# [12] = qHTS Assay for Identification of Small Molecule Agonists for Thrombopoietin (TPO) Signaling Pathway (AID 917)
# Summary of the method: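 Reporter: GpIIb promoter–luciferase in murine Ba/F3 expressing human TPO receptor. Pre-starved of IL-3 overnight; compounds with 26 pM TPO, 24 hrs, 37 C/5% CO2; luminescence read.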
# [13] = target: Pyruvate kinase (Leishmania mexicana) (UniProt Q27686); assay: qHTS Validation Assay for Inhibitors of Leishmania Mexicana Pyruvate Kinase (AID 945)
# Pyruvate kinase (Leishmania mexicana), sequence (Q27686 2-499 E452W): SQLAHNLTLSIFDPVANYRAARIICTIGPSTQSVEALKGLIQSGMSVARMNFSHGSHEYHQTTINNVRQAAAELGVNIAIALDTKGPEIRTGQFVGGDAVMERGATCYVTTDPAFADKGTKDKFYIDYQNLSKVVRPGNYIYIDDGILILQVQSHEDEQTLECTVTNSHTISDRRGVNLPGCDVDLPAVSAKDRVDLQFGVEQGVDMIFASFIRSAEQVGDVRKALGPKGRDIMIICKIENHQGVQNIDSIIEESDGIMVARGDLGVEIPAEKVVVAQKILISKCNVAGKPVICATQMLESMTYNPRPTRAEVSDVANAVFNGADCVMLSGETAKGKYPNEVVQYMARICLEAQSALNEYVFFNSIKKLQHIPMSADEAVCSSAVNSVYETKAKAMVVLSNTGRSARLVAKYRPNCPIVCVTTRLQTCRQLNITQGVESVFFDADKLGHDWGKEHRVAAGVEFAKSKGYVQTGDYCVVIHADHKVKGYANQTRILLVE
# Summary of the method: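 The enzyme is a highly purified E451W mutant of LmPYK used at 0.2 nM. It converts 0.5 mM PEP and 0.1 mM ADP over 1 h at room temperature; product ATP is quantified by luciferase luminescence relative to DMSO controls.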
# [14] = target: Pyruvate kinase PKM (Homo sapiens) (UniProt P14618); assay: qHTS Assay for Activators of Human Muscle Pyruvate Kinase (AID 954; active means well fitted curve in the direction sought with a large enough effect, not every such curve was filed as active)
# Pyruvate kinase PKM (Homo sapiens), sequence (P14618 whole entry, looked up): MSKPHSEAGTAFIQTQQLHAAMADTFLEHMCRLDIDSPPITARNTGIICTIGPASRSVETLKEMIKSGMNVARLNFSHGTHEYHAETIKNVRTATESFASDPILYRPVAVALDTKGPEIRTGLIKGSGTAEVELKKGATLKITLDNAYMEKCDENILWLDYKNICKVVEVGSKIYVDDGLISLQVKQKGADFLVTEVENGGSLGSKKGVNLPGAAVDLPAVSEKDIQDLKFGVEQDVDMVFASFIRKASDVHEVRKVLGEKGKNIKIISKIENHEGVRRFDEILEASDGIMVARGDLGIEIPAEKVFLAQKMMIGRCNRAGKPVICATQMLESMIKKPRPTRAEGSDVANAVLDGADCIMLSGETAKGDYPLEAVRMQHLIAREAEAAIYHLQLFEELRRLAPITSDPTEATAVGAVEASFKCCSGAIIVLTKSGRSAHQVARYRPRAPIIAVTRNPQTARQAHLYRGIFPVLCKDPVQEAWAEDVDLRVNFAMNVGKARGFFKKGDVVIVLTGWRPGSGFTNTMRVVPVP
# Summary of the method: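 Human PKM2 activity is measured as ATP generation, detected by luciferase-coupled luminescence. The enzyme (0.1 nM) acts on 0.5 mM PEP and 0.1 mM ADP for 1 h at ambient temperature; data are normalized to uninhibited and full-inhibition wells.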
# [15] = target: Alpha-galactosidase (Coffea arabica) (UniProt Q42656); assay: Counterscreen for Glucocerebrosidase Inhibitors: qHTS Assay for Coffee Bean alpha-Galactosidase at pH 4.5 (AID 957)
# Alpha-galactosidase (Coffea arabica), sequence (Q42656 whole entry, looked up): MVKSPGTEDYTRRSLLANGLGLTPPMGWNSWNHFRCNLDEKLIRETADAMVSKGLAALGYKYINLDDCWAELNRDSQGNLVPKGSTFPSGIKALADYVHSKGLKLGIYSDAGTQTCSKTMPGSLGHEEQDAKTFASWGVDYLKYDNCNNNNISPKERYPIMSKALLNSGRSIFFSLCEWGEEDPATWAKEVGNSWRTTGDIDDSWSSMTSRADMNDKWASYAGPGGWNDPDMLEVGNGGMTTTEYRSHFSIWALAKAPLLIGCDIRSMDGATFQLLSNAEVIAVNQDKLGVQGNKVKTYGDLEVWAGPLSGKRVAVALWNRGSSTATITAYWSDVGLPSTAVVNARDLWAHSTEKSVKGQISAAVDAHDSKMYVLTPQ
# Summary of the method: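 Green coffee bean enzyme (2 nM final) was incubated with compounds (0.7 nM to 77 uM) and 4-methylumbelliferyl alpha-D-galactopyranoside (80 uM final) in 50 mM citric acid, 0.005% Tween-20, pH 4.5, 20 min at room temperature; AC50 from Hill fits.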
# [16] = target: Alpha-galactosidase A (Homo sapiens) (UniProt P06280); assay: Counterscreen for Glucocerebrosidase Inhibitors: qHTS Assay for Human alpha-Galactosidase at pH 4.5 (AID 992)
# Alpha-galactosidase A (Homo sapiens), sequence (P06280 whole entry, looked up): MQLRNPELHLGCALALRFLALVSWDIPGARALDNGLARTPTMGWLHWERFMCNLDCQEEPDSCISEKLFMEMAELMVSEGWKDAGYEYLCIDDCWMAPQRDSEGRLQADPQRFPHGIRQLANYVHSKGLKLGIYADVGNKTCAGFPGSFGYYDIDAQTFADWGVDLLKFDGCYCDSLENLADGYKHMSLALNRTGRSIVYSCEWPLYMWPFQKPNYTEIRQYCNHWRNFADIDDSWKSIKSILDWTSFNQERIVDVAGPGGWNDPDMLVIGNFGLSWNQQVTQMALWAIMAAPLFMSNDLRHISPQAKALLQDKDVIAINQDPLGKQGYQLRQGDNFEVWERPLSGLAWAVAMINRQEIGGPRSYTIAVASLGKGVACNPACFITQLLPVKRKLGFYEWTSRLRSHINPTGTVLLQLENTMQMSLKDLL
# Summary of the method: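 Quantitative HTS: compounds tested from 0.7 nM up to 77 uM against 2 nM enzyme with 80 uM 4-MU alpha-D-galactopyranoside. The 20 min room-temperature reaction is stopped with 1M NaOH/1M glycine, pH 10.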
# [17] = target: alpha-glucosidase (Oryza sativa, rice) (UniProt Q653V4); assay: Counterscreen for Glucocerebrosidase Inhibitors: qHTS Assay for Rice alpha-Glucosidase at pH 5.0 (AID 997)
# Summary of the method: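 Rice alpha-glucosidase (4 nM final) with 400 uM 4-methylumbelliferyl-alpha-D-glucopyranoside in citrate buffer pH 5.0, 20 min at room temperature, stopped at pH 10; fluorescence 365/440 nm, compounds 0.7 nM–77 uM, AC50 from Hill fits.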
# [18] = target: Alpha-galactosidase (Coffea arabica) (UniProt Q42656); assay: Counterscreen for Glucocerebrosidase Inhibitors: qHTS Assay for Coffee Bean alpha-Galactosidase at pH 5.9 (AID 998)
# Summary of the method: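 Green coffee bean enzyme (2 nM final) was incubated with compounds (0.7 nM–77 uM) and 4-methylumbelliferyl alpha-D-galactopyranoside (80 uM) in citrate buffer pH 5.9, 20 min at room temperature. High-pH stop; fluorescence 365/440 nm; AC50 from Hill fits.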
# [19] = qHTS Assay for Identification of Small Molecule Antagonists for Thrombopoietin (TPO) Signaling Pathway (AID 918); conditions: TPO-dependent cell signaling reporter, antagonist mode; further: potency means the concentration at half of the fitted maximal effect; nearly all actives have a fitted effect of over 60% in size
# Summary of the method: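 Murine Ba/F3 cells stably expressing human TPO receptor and a Glycoprotein IIb promoter–luciferase reporter were IL-3-starved overnight, treated with compounds plus TPO (26 pM final, its EC50) for 24 hrs at 37 C, then read by luminescence.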
# [20] = target: Muscarinic acetylcholine receptor M1 (Rattus norvegicus) (UniProt P08482); assay: qHTS Assay for Antagonists of Acetylcholine Muscarinic M1 Receptor: Kinetic Measurement of Intracellular Calcium Response (AID 943);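 further: Fluo-4 calcium signal as peak divided by basal fluorescence over 4 min; nearly all actives have a fitted effect of over 75% in size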
# Muscarinic acetylcholine receptor M1 (Rattus norvegicus), sequence (P08482 whole entry, looked up): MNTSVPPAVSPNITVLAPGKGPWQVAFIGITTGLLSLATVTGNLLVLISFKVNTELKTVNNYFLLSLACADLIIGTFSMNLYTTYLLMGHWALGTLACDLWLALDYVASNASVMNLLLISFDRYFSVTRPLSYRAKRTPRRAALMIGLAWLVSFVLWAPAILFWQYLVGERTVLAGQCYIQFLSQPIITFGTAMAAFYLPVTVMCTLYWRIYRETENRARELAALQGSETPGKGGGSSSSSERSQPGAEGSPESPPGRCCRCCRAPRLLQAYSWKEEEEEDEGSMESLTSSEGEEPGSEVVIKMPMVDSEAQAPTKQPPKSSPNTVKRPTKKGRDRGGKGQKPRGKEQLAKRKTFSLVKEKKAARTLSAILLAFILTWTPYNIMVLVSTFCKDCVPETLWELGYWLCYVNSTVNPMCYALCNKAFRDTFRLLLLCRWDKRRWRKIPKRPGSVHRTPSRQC
# Summary of the method: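 CHO cells stably expressing rat M1 were loaded with no-wash Fluo-4 dye for 1 h at 37C, pre-incubated 10 min with compound, then challenged with EC80 carbachol (100 nM final); kinetic calcium read 4 min, peak/basal ratio.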
# [21] = target: Muscarinic acetylcholine receptor M1 (Rattus norvegicus) (UniProt P08482); assay: qHTS Assay for Antagonists of Acetylcholine Muscarinic M1 Receptor: Measurement of IP-One Response (AID 944); further: nearly all actives have a fitted effect of over 75% in size
# Summary of the method: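 CHO cells expressing rat M1 receptor, recovered overnight, were pre-incubated 10 min with compound, then stimulated 30 min with carbachol at EC80 (200 nM) in LiCl-containing buffer, pH 7.4. IP1 accumulation was read by HTRF (620/665 nm).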
# [22] = target: Cytochrome P450 2D6 (Homo sapiens) (UniProt P10635); assay: qHTS Assay for Inhibitors and Substrates of Cytochrome P450 2D6 (AID 891); further: potency means the concentration at half of the fitted maximal effect; nearly all actives have a fitted effect of over 60% in size
# Summary of the method: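 Human CYP2D6 (5 nM) with 30 uM Luciferin-ME EGE (at Km) in 100 mM KPO4, compound preincubated 10 min, then NADPH regeneration system for 60 min at room temperature. Luciferin read by luminescence; normalized to 1.43 uM quinidine.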
smiles,measurement,setting,value
CC1(C)CC(n2[nH]c(=O)c3c2NC(=O)CSC3c2ccccc2)CCO1 (configuration not stated),"activity change, negative = inhibition",[1],0.712%
same,"activity change, negative = inhibition",[2],-1.52%
same,outcome,[3],inactive
same,Potency,[4],> 20.6 µM
same,activation,[5],18.8%
COc1ccc(C(=O)CC2C(=O)N(C)C(=O)N(C)C2=O)cc1,"activity change, negative = inhibition",[1],8.4%
same,"activity change, negative = inhibition",[2],-29.5%
same,Potency,[4],> 20.6 µM
O=c1[nH]c(=O)n(Cc2ccccc2)c(O)c1C=NCCN1CCNCC1,"activity change, negative = inhibition",[1],1.47%
same,"activity change, negative = inhibition",[2],-23.3%
same,Potency,[4],> 20.6 µM
C[N+]1(C)CCO[C@@](O)(c2ccc(-c3ccc([C@]4(O)C[N+](C)(C)CCO4)cc3)cc2)C1,"activity change, negative = inhibition",[1],-2.41% [at 38 µM]
same,"activity change, negative = inhibition",[2],-10.8% [at 38 µM]
same,outcome,[3],inactive
same,Potency,[4],> 46 µM
same,Potency,[6],> 46 µM
same,outcome,[7],inactive
same,outcome,[8],inactive
same,Potency,[9],inactive
same,Potency,[10],inactive
same,Potency,[11],inactive
same,outcome,[12],inactive
same,Potency,[13],inactive
same,outcome,[14],inactive
same,outcome,[15],inactive
same,outcome,[16],inactive
same,outcome,[17],inactive
same,outcome,[18],inactive
Cn1c(O)c(C=NCCCNC2CCCCC2)c(=O)n(C)c1=O,"activity change, negative = inhibition",[1],3.35%
same,"activity change, negative = inhibition",[2],-13.3%
same,Potency,[4],> 20.6 µM
N[C@@H]1CCc2cc(O)c(O)cc2C1,"activity change, negative = inhibition",[1],-9.85% [at 38 µM]
same,"activity change, negative = inhibition",[2],-2.09% [at 38 µM]
same,outcome,[3],inactive
same,Potency,[4],> 46 µM
same,Potency,[6],> 46 µM
same,outcome,[8],inactive
same,Potency,[9],inactive
same,Potency,[19],10 µM (active)
same,Potency,[20],inactive
same,Potency,[21],inactive
same,Potency,[13],inactive
same,outcome,[14],inactive
same,outcome,[15],inactive
same,outcome,[16],inactive
same,outcome,[17],inactive
Cc1ccc2c(c1)[C@@H]1CN(C)CC[C@@H]1N2C(=O)Nc1cccc(C(F)(F)F)c1,"activity change, negative = inhibition",[1],28.8%
same,"activity change, negative = inhibition",[2],-12.5%
same,Potency,[4],> 20.6 µM
COc1cccc(-n2c(O)c(C=NCCN3CCOCC3)c(=O)[nH]c2=O)c1,"activity change, negative = inhibition",[1],0.139%
same,"activity change, negative = inhibition",[2],11%
same,Potency,[4],> 20.6 µM
CCN(CC)C(=O)N[C@H]1C[C@H]2c3cccc4[nH]cc(c34)C[C@@H]2N(C)C1,"activity change, negative = inhibition",[1],9.81% [at 38 µM]
same,"activity change, negative = inhibition",[2],3.16% [at 38 µM]
same,outcome,[7],inactive
same,outcome,[8],inactive
same,Potency,[10],inactive
same,Potency,[22],0.0398 µM (active)
same,Potency,[11],inactive
same,outcome,[12],inactive
same,Potency,[20],inactive
same,Potency,[13],inactive
same,outcome,[14],inactive
same,outcome,[15],inactive
same,outcome,[16],inactive
same,outcome,[17],inactive
same,outcome,[18],inactive
